Data published in PubChem BioAssay.
For some assays here: Measured potencies and affinities stand elsewhere. The source made the active and inactive calls. Unless noted, the rule behind the calls is not given here.

Columns and labels:
[1] = antimalarial activity against Dd2 strain (AID 2302;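 active = growth inhibition above 50% at the single 2 µM test dose, taken to imply half-maximal potency below 2 µM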;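 note: 0% = DMSO untreated growth and 100% = chloroquine plus artemisinin killed control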); conditions: P. falciparum Dd2 in RBCs, LDH growth readout, 72 h; at 2 µM; stronger effect = higher value
[2] = HepG2 cytotoxicity, primary screen, cytotoxicity control for P. falciparum antimalarial project, cell-based, ATP luminescence (AID 2303;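 active = inhibition above 50%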;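 note: 0% = DMSO wells and 100% = digitonin-killed cells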); conditions: HepG2 viability, 24-48 h, at 10 µM, stronger effect = higher value
[3] = biological target: L-lactate dehydrogenase (Plasmodium falciparum (isolate CDC / Honduras)) (UniProt Q27743); test: PfLDH activity inhibition – cell lysate, 3D7 strain, counter-screen for P. falciparum growth inhibition project (AID 2304);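 note: 0% = vehicle and 100% = reference inhibitor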; conditions: P. falciparum 3D7 crude extract, LDH APAD/NBT absorbance; at 2 µM; stronger effect = higher value
L-lactate dehydrogenase (Plasmodium falciparum (isolate CDC / Honduras)), sequence (Q27743 whole entry, looked up): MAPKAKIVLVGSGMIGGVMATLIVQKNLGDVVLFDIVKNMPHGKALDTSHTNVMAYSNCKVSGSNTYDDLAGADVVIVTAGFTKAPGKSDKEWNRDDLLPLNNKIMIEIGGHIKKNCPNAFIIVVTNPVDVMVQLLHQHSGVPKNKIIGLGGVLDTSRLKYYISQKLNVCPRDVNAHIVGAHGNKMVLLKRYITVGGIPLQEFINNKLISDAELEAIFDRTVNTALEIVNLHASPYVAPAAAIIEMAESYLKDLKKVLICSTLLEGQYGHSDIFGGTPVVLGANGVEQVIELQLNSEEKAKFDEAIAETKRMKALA

[4] = inhibition of 3D7 malaria parasite growth – strain 3D7 (AID 2306);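 note: 0% = DMSO wells and 100% = chloroquine plus artemisinin control wells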; conditions: P. falciparum 3D7 erythrocytic growth, LDH absorbance, 72 h; at 2 µM; stronger effect = higher value
[5] = biological target: Calcium-dependent protein kinase 1 (Plasmodium falciparum (isolate 3D7)) (UniProt P62344); test: PfCDPK1 kinase inhibitors, biochemical, TCAMS library (AID 1159585; cut-off not given, nearly all actives have IC50 up to about 0.98 µM;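 note: inhibitors leave more ATP so luminescence rises with inhibition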); conditions: recombinant PfCDPK1, Kinase-Glo ATP depletion luminescence
Calcium-dependent protein kinase 1 (Plasmodium falciparum (isolate 3D7)), sequence (P62344 whole entry, looked up): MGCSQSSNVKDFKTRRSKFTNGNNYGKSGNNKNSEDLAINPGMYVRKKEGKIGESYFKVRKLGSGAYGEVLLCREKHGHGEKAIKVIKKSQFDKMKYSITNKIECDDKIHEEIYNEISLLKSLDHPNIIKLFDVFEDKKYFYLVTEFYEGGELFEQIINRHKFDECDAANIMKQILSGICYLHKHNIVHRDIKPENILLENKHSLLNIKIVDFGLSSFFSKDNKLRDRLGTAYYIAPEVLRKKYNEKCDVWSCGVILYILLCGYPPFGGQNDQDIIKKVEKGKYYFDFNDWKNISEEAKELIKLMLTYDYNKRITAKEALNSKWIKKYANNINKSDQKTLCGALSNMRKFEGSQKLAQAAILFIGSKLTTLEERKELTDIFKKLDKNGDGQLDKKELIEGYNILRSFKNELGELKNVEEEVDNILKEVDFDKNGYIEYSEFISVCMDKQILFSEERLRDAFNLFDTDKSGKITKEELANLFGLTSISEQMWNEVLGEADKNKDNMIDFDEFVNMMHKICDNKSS

[6] = biological target: Plasmodium falciparum protein kinase 6 (PK6, PF3D7_1337100) (UniProt Q8IDW1); test: PfPK6 kinase inhibitors, biochemical, TCAMS library (AID 1159586); conditions: recombinant PfPK6, Kinase-Glo ATP depletion luminescence
Plasmodium falciparum protein kinase 6 (PK6, PF3D7_1337100), sequence (Q8IDW1 1-305): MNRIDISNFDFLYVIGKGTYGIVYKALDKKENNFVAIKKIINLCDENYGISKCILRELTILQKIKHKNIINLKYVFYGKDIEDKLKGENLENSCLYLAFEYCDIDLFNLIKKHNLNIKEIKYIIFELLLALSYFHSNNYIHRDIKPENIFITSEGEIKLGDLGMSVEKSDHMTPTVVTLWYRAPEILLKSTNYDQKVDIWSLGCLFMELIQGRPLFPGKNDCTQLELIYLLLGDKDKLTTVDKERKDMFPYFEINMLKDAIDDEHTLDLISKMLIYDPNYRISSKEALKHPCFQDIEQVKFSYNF

[7] = biological target: Protein kinase 7 (PK7), Plasmodium falciparum 3D7 (PF3D7_0213400) (UniProt Q7YTF7); test: inhibition of Plasmodium PK7 catalytic activity – biochemical, TCAMS antimalarial set, Kinase-Glo luminescence (AID 1159587); conditions: recombinant PfPK7, Kinase-Glo ATP depletion luminescence
Protein kinase 7 (PK7), Plasmodium falciparum 3D7 (PF3D7_0213400), sequence (Q7YTF7 1-343): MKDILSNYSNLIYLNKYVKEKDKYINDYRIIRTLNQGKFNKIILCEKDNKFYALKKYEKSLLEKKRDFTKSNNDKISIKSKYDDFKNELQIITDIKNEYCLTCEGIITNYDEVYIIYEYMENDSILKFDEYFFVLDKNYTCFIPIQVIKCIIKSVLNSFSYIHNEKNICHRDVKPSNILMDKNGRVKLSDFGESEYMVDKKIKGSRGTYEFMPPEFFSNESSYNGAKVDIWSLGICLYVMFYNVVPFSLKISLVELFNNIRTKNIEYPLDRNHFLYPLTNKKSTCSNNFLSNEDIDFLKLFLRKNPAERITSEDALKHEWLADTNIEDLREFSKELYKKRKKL

[8] = biological target: Calcium-dependent protein kinase 4 (Plasmodium falciparum (isolate 3D7)) (UniProt Q8IBS5); test: PfCDPK4 kinase inhibitors, biochemical, TCAMS library (AID 1159588; cut-off not given, nearly all actives have IC50 up to about 0.91 µM); conditions: recombinant PfCDPK4, Kinase-Glo ATP depletion luminescence
Calcium-dependent protein kinase 4 (Plasmodium falciparum (isolate 3D7)), sequence (Q8IBS5 whole entry, looked up): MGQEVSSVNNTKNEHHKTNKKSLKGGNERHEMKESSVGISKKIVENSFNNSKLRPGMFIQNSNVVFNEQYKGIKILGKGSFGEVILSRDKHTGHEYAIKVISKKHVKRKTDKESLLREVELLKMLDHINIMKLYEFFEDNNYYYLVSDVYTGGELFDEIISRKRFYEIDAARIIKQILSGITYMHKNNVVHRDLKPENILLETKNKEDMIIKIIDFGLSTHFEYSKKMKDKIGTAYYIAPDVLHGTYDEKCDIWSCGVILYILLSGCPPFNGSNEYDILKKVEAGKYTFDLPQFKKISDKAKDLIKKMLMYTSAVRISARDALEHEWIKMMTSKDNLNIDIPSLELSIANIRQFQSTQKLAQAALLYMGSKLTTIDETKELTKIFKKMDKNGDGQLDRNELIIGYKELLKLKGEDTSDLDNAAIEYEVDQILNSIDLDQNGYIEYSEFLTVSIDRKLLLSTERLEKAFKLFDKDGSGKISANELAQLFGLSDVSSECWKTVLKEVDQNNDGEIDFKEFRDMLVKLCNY

O=c1cc(NCCCNCc2ccccc2-c2ccccc2)[nH]c2ccccc12
active: growth inhibition [4] 88%
inactive: growth inhibition [1] 46% | inhibition [2] 0% | inhibition [3] -1% | outcome [5] | outcome [6] | outcome [7] | outcome [8]

CC(Cc1ccc(OCc2ccccc2)cc1)Nc1nc2ccccc2c(=O)[nH]1 (stereo not given)
inactive: inhibition [2] 2% | inhibition [3] -1% | outcome [5] | outcome [6] | outcome [7] | outcome [8]
active: growth inhibition [1] 96% | growth inhibition [4] 98%

CCc1ccc2c(c1O)CCN(C)C2Cc1ccccc1Cl (stereo not given)
inactive: inhibition [2] 13% | inhibition [3] -3% | outcome [5] | outcome [6] | outcome [7] | outcome [8]
active: growth inhibition [1] 99% | growth inhibition [4] 99%

CC(=O)c1cccc2c(NC(=O)Nc3ccc4nccc(N5CCN(C)CC5)c4c3)cccc12
inactive: inhibition [2] 13% | inhibition [3] -3% | outcome [5] | outcome [6] | outcome [7] | outcome [8]
active: growth inhibition [1] 94% | growth inhibition [4] 99%

CN1CCC(NCc2ccc(-c3ccc(C(F)(F)F)cc3)cc2)CC1
active: growth inhibition [1] 71% | inhibition [2] 54% | growth inhibition [4] 99%
inactive: inhibition [3] 5% | outcome [5] | outcome [6] | outcome [7] | outcome [8]

O=C(Nc1cc(Cl)cc(Cl)c1)c1cc(Cl)c(=O)n(Cc2ccc(Cl)cc2)c1
active: growth inhibition [1] 57% | growth inhibition [4] 89%
inactive: inhibition [2] 7% | inhibition [3] 7% | outcome [5] | outcome [6] | outcome [7] | outcome [8]

CO/C(=C\C=C\c1cc2cc(Cl)c(Cl)cc2[nH]1)C(=O)NCCCCN1CCN(c2ccccc2OC)CC1
active: growth inhibition [1] 96% | inhibition [2] 55% | growth inhibition [4] 100%
inactive: inhibition [3] -1% | outcome [5] | outcome [6] | outcome [7] | outcome [8]

Cc1cccc2[nH]c(-c3ccc(-c4ccc(CNCc5ccc(CN)cc5)cc4)cc3)nc12
active: growth inhibition [4] 100%
inactive: growth inhibition [1] 46% | inhibition [2] 14% | inhibition [3] -4% | outcome [5] | outcome [6] | outcome [7] | outcome [8]

NC(=O)NC(=O)C=Cc1ccco1
active: growth inhibition [4] 97%
inactive: growth inhibition [1] -3% | inhibition [2] 32% | inhibition [3] -7% | outcome [5] | outcome [6] | outcome [7] | outcome [8]

O=C(NCC1CC1)C1CCN(C(c2ccccc2)c2ccc(Cl)c(Cl)c2)CC1 (stereo not given)
active: growth inhibition [1] 96% | growth inhibition [4] 97%
inactive: inhibition [2] 7% | inhibition [3] -1% | outcome [5] | outcome [6] | outcome [7] | outcome [8]

C[C@H](Cc1ccc(OCCCCCCOc2ccc(C[C@@H](C)NC[C@H](O)c3cccc(Cl)c3)cc2)cc1)NC[C@H](O)c1cccc(Cl)c1
active: growth inhibition [1] 99% | inhibition [2] 99% | growth inhibition [4] 99%
inactive: inhibition [3] 3% | outcome [5] | outcome [6] | outcome [7] | outcome [8]

CN1CCN(C(C(=O)NCc2cc(Cl)cc(Cl)c2)c2ccc(Nc3cccc(C(F)(F)F)c3)cc2)CC1 (stereo not given)
inactive: inhibition [2] 49% | inhibition [3] 5% | outcome [5] | outcome [6] | outcome [7] | outcome [8]
active: growth inhibition [1] 98% | growth inhibition [4] 85%

CCOC(=O)c1[nH]c2cc(Cl)cc(Cl)c2c1/C=C/C(=O)Nc1ccc(-c2cnc(NC(C)=O)[nH]2)cc1
inactive: inhibition [2] 45% | inhibition [3] -3% | outcome [5] | outcome [6] | outcome [7] | outcome [8]
active: growth inhibition [1] 65% | growth inhibition [4] 100%

O=C(NC1CCN(Cc2ccc(Cl)cc2)CC1)c1cn(-c2ccccc2)nc1-c1cccnc1
inactive: growth inhibition [1] 9% | inhibition [2] 13% | inhibition [3] -2% | outcome [5] | outcome [6] | outcome [7] | outcome [8]
active: growth inhibition [4] 93%

CCCN(CCCCCCNCCc1ccc(Cl)cc1)CCc1ccc(O)c(O)c1
active: growth inhibition [4] 91%
inactive: growth inhibition [1] 11% | inhibition [2] 26% | inhibition [3] -3% | outcome [5] | outcome [6] | outcome [7] | outcome [8]

CC(C)[C@H](NC(=O)c1ccc(O)c(-c2ccc(Cl)c(Cl)c2)c1)C(=O)NCCN1CCCC1
active: growth inhibition [1] 83% | growth inhibition [4] 98%
inactive: inhibition [2] 4% | inhibition [3] 4% | outcome [5] | outcome [6] | outcome [7] | outcome [8]

Cc1ccc2nc3c(cc(C(=O)NCc4ccccc4)c(=N)n3CCCn3ccnc3)c(=O)n2c1
active: growth inhibition [4] 93%
inactive: growth inhibition [1] -1% | inhibition [2] 10% | inhibition [3] -3% | outcome [5] | outcome [6] | outcome [7] | outcome [8]

Cc1cc(N(C)C2CCN(CC3CCCCC3)C2)nc(Nc2ccc(Cl)cc2)n1 (stereo not given)
inactive: growth inhibition [1] 35% | inhibition [2] -3% | inhibition [3] -5% | outcome [5] | outcome [6] | outcome [7] | outcome [8]
active: growth inhibition [4] 98%

O=C(c1cc(-c2ccco2)[nH]n1)N1CCN(S(=O)(=O)c2ccc(Br)cc2)CC1
inactive: inhibition [2] 1% | inhibition [3] -5% | outcome [5] | outcome [6] | outcome [7] | outcome [8]
active: growth inhibition [1] 90% | growth inhibition [4] 95%

CCN(CC)C(=NCCCCCCN=C(/N=C(/N)Nc1ccc(C)cc1)N(CC)CC)/N=C(/N)Nc1ccc(C)cc1
active: growth inhibition [1] 98% | growth inhibition [4] 97%
inactive: inhibition [2] 10% | inhibition [3] -3% | outcome [5] | outcome [6] | outcome [7] | outcome [8]

Cc1cccc2[nH]c(-c3cccc(-c4ccc(C(=O)NCc5ccccc5S(C)(=O)=O)cc4)c3)nc12
active: growth inhibition [4] 100%
inactive: growth inhibition [1] 27% | inhibition [2] 17% | inhibition [3] 1% | outcome [5] | outcome [6] | outcome [7] | outcome [8]

CC(C)Cc1nc(N2CCOCC2)c2nnn(Cc3ccccc3)c2n1
inactive: inhibition [2] 7% | inhibition [3] -2% | outcome [5] | outcome [6] | outcome [7] | outcome [8]
active: growth inhibition [1] 76% | growth inhibition [4] 98%

Cc1cccc2[nH]c(-c3cccc(-c4cccc(NC(=O)CN5CCN(C)CC5)c4)c3)nc12
active: growth inhibition [1] 99% | inhibition [2] 76% | growth inhibition [4] 101%
inactive: inhibition [3] -1% | outcome [5] | outcome [6] | outcome [7] | outcome [8]

O=C(NCCCNc1ccc2ccccc2n1)c1cc2c(Cl)cc(Cl)cc2[nH]1
active: growth inhibition [1] 100% | growth inhibition [4] 100%
inactive: inhibition [2] 40% | inhibition [3] 4% | outcome [5] | outcome [6] | outcome [7] | outcome [8]

Cc1ccc(CCOCCCCCNCC(O)c2cc(Cl)c(N)c(Cl)c2)cc1 (stereo not given)
inactive: inhibition [2] 10% | inhibition [3] -1% | outcome [5] | outcome [6] | outcome [7] | outcome [8]
active: growth inhibition [1] 98% | growth inhibition [4] 99%

CCc1cc2c(=O)c(-c3nc(C)cs3)c(N)oc2c(CN2CCCCC2)c1O
inactive: inhibition [2] -2% | inhibition [3] 0% | outcome [5] | outcome [6] | outcome [7] | outcome [8]
active: growth inhibition [1] 97% | growth inhibition [4] 99%

CCN1CCC(NCc2ccc(-c3ccc(Cl)cc3)cc2)CC1
inactive: growth inhibition [1] 33% | inhibition [2] 25% | inhibition [3] -2% | outcome [5] | outcome [6] | outcome [7] | outcome [8]
active: growth inhibition [4] 100%

Cc1cccc2[nH]c(-c3cccc(-c4cccc(NC(=O)N[C@@H]5C[C@H]5c5ccccc5)c4)c3)nc12
inactive: growth inhibition [1] 28% | inhibition [2] -4% | inhibition [3] -1% | outcome [5] | outcome [6] | outcome [7] | outcome [8]
active: growth inhibition [4] 98%

Cc1nc(-c2ccc(-c3ccc(NC(=O)c4coc5ccc(N6C[C@@H](C)N(C)[C@@H](C)C6)cc45)cc3)c(C)c2)no1
inactive: growth inhibition [1] 46% | inhibition [2] 21% | inhibition [3] 1% | outcome [5] | outcome [6] | outcome [7] | outcome [8]
active: growth inhibition [4] 96%

O=C(Nc1ccc(N2CCCCC2)c(Cl)c1)c1ccco1
inactive: inhibition [2] -1% | inhibition [3] -6% | outcome [5] | outcome [6] | outcome [7] | outcome [8]
active: growth inhibition [1] 95% | growth inhibition [4] 96%

O=C(Nc1ccc(Cl)c(Cl)c1)N1CCc2ccc(OCCCN3CCCCC3)cc2CC1
inactive: growth inhibition [1] -2% | inhibition [2] 27% | inhibition [3] -2% | outcome [5] | outcome [6] | outcome [7] | outcome [8]
active: growth inhibition [4] 92%

COc1ccc2ncc(OC)c(CCN3CC[C@@H](NCc4ccc5c(n4)NC(=O)CS5)[C@H](O)C3)c2n1
active: growth inhibition [1] 99% | growth inhibition [4] 94%
inactive: inhibition [2] 21% | inhibition [3] 4% | outcome [5] | outcome [6] | outcome [7] | outcome [8]

O=C(Nc1cccc(-c2ccc(-c3nc4ccc(F)cc4[nH]3)cc2)c1)c1csnn1
inactive: growth inhibition [1] 31% | inhibition [2] 22% | inhibition [3] 0% | outcome [5] | outcome [6] | outcome [7] | outcome [8]
active: growth inhibition [4] 94%

C[C@@H](COc1ccc(-c2ccccc2)cc1)CON1C(N)=NC(N)=NC1(C)C
inactive: inhibition [3] 3% | outcome [5] | outcome [6] | outcome [7] | outcome [8]
active: growth inhibition [1] 96% | inhibition [2] 62% | growth inhibition [4] 96%

Cc1cc(-c2ccc(NC(=O)Nc3ccc4nccc(N5CCN(C)CC5)c4c3)cc2C)cc(C)n1
inactive: inhibition [2] -2% | inhibition [3] 4% | outcome [5] | outcome [6] | outcome [7] | outcome [8]
active: growth inhibition [1] 76% | growth inhibition [4] 100%

O=C(Nc1ccccc1)N1CCOC(CCN2CCC(F)(F)CC2)(c2ccc(Cl)c(Cl)c2)C1 (stereo not given)
inactive: inhibition [2] 20% | inhibition [3] 3% | outcome [5] | outcome [6] | outcome [7] | outcome [8]
active: growth inhibition [1] 100% | growth inhibition [4] 102%

O=[N+]([O-])c1cccc(NC(=S)N2CCCN(Cc3ccc(F)cc3F)CC2)c1
inactive: inhibition [2] 5% | inhibition [3] -1% | outcome [5] | outcome [6] | outcome [7] | outcome [8]
active: growth inhibition [1] 98% | growth inhibition [4] 99%

FC(F)(F)c1ccc2nc(-c3ccc(-c4ccc(CNCCN5CCNCC5)cc4)s3)[nH]c2c1
inactive: inhibition [2] 17% | inhibition [3] -2% | outcome [5] | outcome [6] | outcome [7] | outcome [8]
active: growth inhibition [1] 79% | growth inhibition [4] 94%

CCOc1c(OC)ccc2c1CCN(CCN1CCC(CNC(=O)c3ccc(-c4ccc(C(F)(F)F)cc4)cc3)CC1)C2
inactive: growth inhibition [1] 21% | inhibition [3] 2% | outcome [5] | outcome [6] | outcome [7] | outcome [8]
active: inhibition [2] 54% | growth inhibition [4] 102%

C[C@@H](C(=O)N1CCOCC1)N1CC[C@H](NS(=O)(=O)c2ccc3ccnc(N)c3c2)C1=O
inactive: inhibition [2] -6% | inhibition [3] -4% | outcome [5] | outcome [6] | outcome [7] | outcome [8]
active: growth inhibition [1] 61% | growth inhibition [4] 84%
